Reference: PubChem BioAssay (Tox21)
Records with an inconclusive call do not appear. Calls of active or inactive are those of the source. Unless noted, calls follow the shape of the dose curve; as a rule, active = well fitted curve in the direction sought with a large enough effect in the repeat runs; inconclusive = weak or mixed curves; inactive = no such curve, though single readings can be large; an effect the other way counts as inactive or inconclusive.

Experiments:
[1] = qHTS assay to identify small molecule agonists of the vitamin D receptor (VDR) signaling pathway - cell viability counter screen (AID 743224); also: series mostly up to about 63 µM; % is scaled to controls: 0 for no effect and ±100 for the full control effect; nearly all actives have a fitted effect of over 50% in size
Procedure, shortened: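 Counter screen for cytotoxicity: VDR-bla cells at 2,000 cells/well, 16 h compound exposure, then CellTiter-Glo luminescence after the beta-lactamase measurement.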

[2] = qHTS assay to identify small molecule antagonists of the vitamin D receptor (VDR) signaling pathway - cell viability counter screen (AID 743225); also: % is scaled to controls: 0 for no effect and ±100 for the full control effect; nearly all actives have a fitted effect of over 50% in size
Procedure, shortened: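 HEK293T VDR-bla; cpd + 1a,25-(OH)2D3 3 nM final, 16 h 37C/5% CO2; B/G FRET substrate 2 h RT; then CellTiter-Glo 30 min RT, luminescence.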

[3] = qHTS assay to identify small molecule agonists of the NFkB signaling pathway (AID 1159509; active = well fitted curve in the direction sought with a large enough effect in the signal ratio in the repeat runs, not every such curve was filed as active; the % refers to the signal ratio; also: series mostly up to about 61 µM; % is scaled to controls: 0 for no effect and ±100 for the full control effect)
Procedure, shortened: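 Pathway activation was measured in ME-180 cells stably expressing beta-lactamase under NF-kB response element control. Substrate cleavage was read as the 460/530 nm emission shift after 5 hr compound incubation.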

[4] = qHTS assay to identify small molecule agonists of the NFkB signaling pathway - cell viability counter screen (AID 1159515; calls by dose curve; also: series mostly up to about 61 µM; % is scaled to controls: 0 for no effect and ±100 for the full control effect; nearly all actives have a fitted effect of over 55% in size)
Procedure, shortened: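 Counter screen run alongside the NFkB-bla agonist assay: ME-180 reporter cells exposed to compounds for 5 hr, then lysed with CellTiter-Glo in the same wells. Luminescence, read after 30 min, reflects viable cells.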

[5] = qHTS assay to identify small molecule agonists of the endoplasmic reticulum stress response signaling pathway (AID 1159516; active = well fitted activation curve with a large enough effect in the signal ratio in the repeat runs, not every such curve was filed as active; the % refers to the signal ratio; also: % is scaled to controls: 0 for no effect and ±100 for the full control effect)
Procedure, shortened: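 For this screen, HeLa cells stably carrying beta-lactamase under the ER stress response element received test compounds, positive controls or DMSO for 5 hr at 37 C; B/G FRET substrate was then added and dual-wavelength emission recorded.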

[6] = qHTS assay to identify small molecule agonists of the endoplasmic reticulum stress response signaling pathway - cell viability counter screen (AID 1159517; calls by dose curve; also: series mostly up to about 61 µM; % is scaled to controls: 0 for no effect and ±100 for the full control effect; nearly all actives have a fitted effect of over 50% in size)
Procedure, shortened: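 ESRE-bla HeLa cells (1,500/well) were plated overnight at 37 C and exposed to compounds for 5 hr. After the 2 hr beta-lactamase substrate read, CellTiter-Glo went into the same wells, and luminescence was read after 30 min at room temperature.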

[7] = qHTS assay to identify small molecule antagonists of the retinoid-related orphan receptor gamma (ROR-gamma) signaling pathway - cell viability counter screen (AID 1159520); also: % is scaled to controls: 0 for no effect and ±100 for the full control effect; nearly all actives have a fitted effect of over 50% in size
Procedure, shortened: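 Cytotoxicity was read from cellular ATP (CellTiter-Glo luminescence) after 16 hr at 37 C with 1 uM doxycycline induction. The inducer was added 2 hr after compound transfer to Tet-on ROR gamma CHO cells.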

[8] = biological target: Nuclear receptor ROR-gamma (Homo sapiens) (UniProt P51449); assay: qHTS assay to identify small molecule antagonists of the retinoid-related orphan receptor gamma (ROR-gamma) signaling pathway (AID 1159521)
Procedure, shortened: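 Cells were plated, rested 4 h at 37 C, exposed to compounds for 2 h, then given 1 uM final doxycycline hyclate to induce RORγ expression. After 16 h, ONE-Glo luminescence from the ROR response element reporter was measured.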

[9] = qHTS assay to identify small molecule agonists of the AP-1 signaling pathway - cell viability counter screen (AID 1159525; calls by dose curve; also: nearly all actives have a fitted effect of over 55% in size)
Procedure, shortened: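 Intracellular ATP by Cell Titer Glo luminescence (30 min, RT) in the same ME-180 AP-1-bla wells after the 5 h compound exposure at 37 °C. Normalised to tetra n-octyl ammonium bromide and DMSO controls.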

[10] = qHTS assay to identify small molecule agonists of the AP-1 signaling pathway (AID 1159526; calls by dose curve; also: % is scaled to controls: 0 for no effect and ±100 for the full control effect)
[11] = biological target: Retinoic acid receptor RXR-alpha (Homo sapiens) (UniProt P19793); assay: qHTS assay to identify small molecule agonists of the RXR signaling pathway (AID 1159527; calls by dose curve; also: % is scaled to controls: 0 for no effect and ±100 for the full control effect; nearly all actives have a fitted effect of over 35% in size)
Chain of Retinoic acid receptor RXR-alpha (Homo sapiens) (P19793 whole entry, looked up): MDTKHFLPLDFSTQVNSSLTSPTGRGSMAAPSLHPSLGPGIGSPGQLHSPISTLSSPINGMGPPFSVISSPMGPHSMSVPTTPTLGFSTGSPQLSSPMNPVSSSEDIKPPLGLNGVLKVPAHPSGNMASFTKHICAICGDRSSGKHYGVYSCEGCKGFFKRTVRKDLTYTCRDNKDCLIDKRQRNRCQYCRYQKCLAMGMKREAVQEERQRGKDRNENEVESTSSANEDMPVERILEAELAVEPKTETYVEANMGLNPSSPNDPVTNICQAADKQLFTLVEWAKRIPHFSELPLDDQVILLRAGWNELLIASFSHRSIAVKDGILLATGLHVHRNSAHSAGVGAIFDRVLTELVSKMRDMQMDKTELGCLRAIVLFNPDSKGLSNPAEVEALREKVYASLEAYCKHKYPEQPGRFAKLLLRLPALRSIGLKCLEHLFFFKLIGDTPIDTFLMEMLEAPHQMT
Procedure, shortened: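 Cells plated at 2,000/well, rested 5 hr at 37 C, pin-dosed with DMSO compound solutions, incubated 16 hr, then loaded with B/G FRET substrate for 2 hr at RT before dual-emission fluorescence reading.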

[12] = qHTS assay to identify small molecule agonists of the RXR signaling pathway - cell viability counter screen (AID 1159529)
Procedure, shortened: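 Steps: seed RXR-alpha-UAS-bla HEK 293T cells in assay medium containing 2% charcoal-stripped FBS; incubate 5 hr; add compounds in DMSO; incubate 16 hr at 37 C; after the bla read, add CellTiter-Glo and read luminescence at 30 min.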

[13] = qHTS assay to identify small molecule antagonists of the retinoid acid receptor (RAR) signaling pathway - cell viability counter screen (AID 1159551); also: % is scaled to controls: 0 for no effect and ±100 for the full control effect; nearly all actives have a fitted effect of over 35% in size
Procedure, shortened: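 Measured by luminescent ATP detection, viability reflects C3RL4 cells treated 6 h at 37 C with test chemicals in the presence of 1 uM (final) retinol.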

[14] = qHTS assay to identify small molecule antagonists of the retinoic acid receptor (RAR) signaling pathway (AID 1159552)
Procedure, shortened: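 Retinol at 1 uM final stimulated RARE-luciferase expression in C3RL4 cells exposed to test compounds for 6 hr at 37 C. Reduced luminescence, read 30 min after detection reagent, indicated pathway antagonism.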

[15] = qHTS assay to identify small molecule agonists of the retinoic acid receptor (RAR) signaling pathway (AID 1159553); also: % is scaled to controls: 0 for no effect and ±100 for the full control effect
Procedure, shortened: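 6 hr compound exposure (DMSO vehicle) of overnight-plated C3RL4 RARE-luc cells at 37 C; luminescence quantified after 30 min RT with luciferase reagent.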

CCc1nccnc1CC
inactive: Potency [1] | Potency [2] | outcome [3] | outcome [4] | outcome [5] | outcome [6] | activity, negative = cytotoxicity [7] -7.52% [at 19 µM] | Potency [8] | viability change, negative = cytotoxic [9] -1.96% [at 15.8 µM] | outcome [10] | Potency [11] | Potency [12] | activity change, negative = cytotoxicity [13] 1.72% [at 19 µM] | activity, negative = inhibition [14] 7.06% [at 19 µM] | Potency [15]

CC(=O)CC(C)(C)C1CCCCC1
inactive: Potency [1] | Potency [2] | outcome [3] | outcome [4] | outcome [5] | outcome [6] | outcome [7] | Potency [8] | Potency [9] | outcome [10] | Potency [11] | Potency [12] | outcome [13] | Potency [14] | Potency [15]

Cn1cc(S(C)=O)c(=O)c2ccc(F)cc21 (configuration not stated)
inactive: Potency [1] | Potency [2] | outcome [3] | outcome [4] | outcome [5] | outcome [6] | outcome [7] | Potency [8] | Potency [9] | outcome [10] | Potency [11] | Potency [12] | outcome [13] | Potency [14] | Potency [15]

CN1C(=O)N(C)C(O)C1O (configuration not stated)
inactive: Potency [1] | Potency [2] | outcome [3] | outcome [4] | outcome [5] | outcome [6] | outcome [7] | Potency [8] | Potency [9] | outcome [10] | Potency [11] | Potency [12] | outcome [13] | Potency [14] | Potency [15]

NS(=O)(=O)c1cc(C(=O)NN2C[C@H]3[C@H]4CCC(C4)[C@H]3C2)ccc1Cl
inactive: Potency [1] | Potency [2] | outcome [3] | outcome [4] | outcome [5] | outcome [6] | outcome [7] | Potency [8] | Potency [9] | outcome [10] | Potency [11] | Potency [12] | outcome [13] | Potency [14] | Potency [15]

CCCCCSCCCCC
inactive: Potency [1] | Potency [2] | outcome [3] | outcome [4] | outcome [5] | outcome [6] | outcome [7] | Potency [8] | Potency [9] | outcome [10] | Potency [11] | Potency [12] | outcome [13] | Potency [14] | Potency [15]

Cc1cnc(NS(=O)(=O)c2ccc(N)cc2)nc1
inactive: Potency [1] | Potency [2] | outcome [3] | outcome [4] | outcome [5] | outcome [6] | outcome [7] | Potency [8] | Potency [9] | outcome [10] | Potency [11] | Potency [12] | outcome [13] | Potency [14] | Potency [15]

OCCOc1ccc(OCCO)cc1
inactive: Potency [1] | outcome [3] | outcome [4] | outcome [5] | outcome [6] | outcome [7] | Potency [8] | Potency [9] | outcome [10] | Potency [11] | Potency [12] | outcome [13] | Potency [14]

C[N+](C)(C)CC(O)CC(=O)[O-] (configuration not stated)
inactive: Potency [1] | Potency [2] | outcome [3] | outcome [4] | outcome [5] | outcome [6] | outcome [7] | Potency [8] | Potency [9] | outcome [10] | Potency [11] | Potency [12] | outcome [13] | Potency [14]

CC/C=C\CC/C=C/C(OCC)OCC
inactive: Potency [1] | Potency [2] | outcome [3] | outcome [4] | outcome [5] | outcome [6] | outcome [7] | Potency [8] | Potency [9] | outcome [10] | Potency [11] | Potency [12] | outcome [13] | Potency [14] | Potency [15]

Nc1ccccc1S(=O)(=O)O
inactive: Potency [1] | outcome [3] | outcome [4] | outcome [5] | outcome [6] | outcome [7] | Potency [8] | Potency [9] | outcome [10] | Potency [11] | Potency [12] | outcome [13] | Potency [14]

N[C@@H](C(=O)N[C@@H]1C(=O)N2C(C(=O)O)=C(Cl)CS[C@H]12)c1ccccc1
inactive: activity change, negative = cytotoxicity [1] 12.3% [at 13.2 µM] | viability change, negative = cytotoxic [2] -2.62% [at 6.95 µM] | activation [3] -0.195% [at 6.95 µM] | activity, negative = cytotoxic [4] 6.68% [at 6.95 µM] | activation [5] 4.99% [at 6.95 µM] | activity change, negative = cytotoxicity [6] 11.8% [at 6.95 µM] | activity, negative = cytotoxicity [7] 0.217% [at 8.39 µM] | activity change, negative = inhibition [8] 46.6% [at 8.39 µM] | viability change, negative = cytotoxic [9] 3.61% [at 6.97 µM] | activation [10] 0.719% [at 6.97 µM] | activation [11] 3.92% [at 6.98 µM] | activity change, negative = cytotoxicity [12] 16.6% [at 6.97 µM] | activity change, negative = cytotoxicity [13] 2.73% [at 8.39 µM] | activity, negative = inhibition [14] -6.75% [at 8.39 µM]

COc1cc(C(=O)N2CCCCCCC2)cc(OC)c1OC
inactive: Potency [1] | Potency [2] | outcome [3] | outcome [4] | outcome [5] | outcome [6] | outcome [7] | Potency [8] | Potency [9] | outcome [10] | Potency [11] | Potency [12] | outcome [13] | Potency [14] | Potency [15]

COC(=O)c1ccc(C)cc1C1=NC(C)(C(C)C)C(=O)N1 (configuration not stated)
inactive: Potency [1] | outcome [3] | outcome [4] | outcome [5] | outcome [6] | outcome [7] | Potency [8] | Potency [9] | outcome [10] | Potency [11] | Potency [12] | outcome [13] | Potency [14]
